In PubChem BioAssay (Tox21):
Results filed as inconclusive are left out. Values without a mark were called inactive. Active and inactive are the calls of the source. Unless noted, calls follow the shape of the dose curve; as a rule, active = well fitted activation curve with a large enough effect in the repeat runs; inconclusive = weak or mixed curves; inactive = no such curve, though single readings can be large or run the other way.

Test: qHTS assay for small molecule agonists of the p53 signaling pathway (AID 651631; calls by dose curve)
Conditions: HCT-116 p53RE-bla reporter, beta-lactamase FRET ratio, 16 h; series mostly up to 73.3 µM; activation: at the top concentration
How it was run: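 Fluorescence intensity from cleaved LiveBLAzer B/G substrate (2 h, room temperature) served as the signal. Beforehand, HCT-116 reporter cells bearing p53 response elements were treated 16 h at 37 °C with DMSO-dissolved compounds.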
% is scaled to controls: 0 for no effect and ±100 for the full control effect.
Also: nearly all actives have a fitted effect of over 15% in size.

Going from C[N+](C)(C)CCCCCC[N+](C)(C)C to C=CCCCCCCCCC=O, the “activation” value falls from 2.11% to -1.39%.

Compared with NS(=O)(=O)c1cc2c(cc1Cl)NC(C1CC3C=CC1C3)NS2(=O)=O (stereo not given), NS(=O)(=O)c1ccc(C(=O)O)cc1 is lower in “activation” value: 3.74% for the first, 1.69% for the second.

Going from COC(C)(C)CCCC(C)CC=O (stereo not given) to CC(C)CNCC(C)C, the “activation” value falls from 3.05% to 2.71%.

Compared with CCOC(=O)CCC(C)=O, CCOC(=O)c1ccc(C)cc1 is higher in “activation” value: 0.498% for the first, 0.79% for the second.

Compared with NC(=O)COCCN1CCN(C(c2ccccc2)c2ccc(Cl)cc2)CC1 (stereo not given), O=C(CCCN1CCN(c2ccccn2)CC1)c1ccc(F)cc1 is lower in “activation” value: -3.57% for the first, -4.34% for the second.

Compared with O=C(O)CCCc1ccccc1, O=C(O)COc1nn(Cc2ccccc2)c2ccccc12 is lower in “activation” value: 3.29% for the first, -2.4% for the second.

First: CC(=O)c1ccccc1O
Second: COC(=O)[C@@H](N)Cc1ccc(O)c(O)c1
The “activation” value of the first is higher: -1.24% for the first, -2.83% for the second.

First: Cc1cccn2c(=O)c(-c3nnn[nH]3)cnc12
Second: CCCN1CCCC[C@H]1C(=O)Nc1c(C)cccc1C
The “activation” value of the first is higher: 1.04% for the first, -3.88% for the second.

Compared with c1ccc([C@H]2CN3CCSC3=N2)cc1, Oc1ccc(C2CNCCc3c2cc(O)c(O)c3Cl)cc1 (stereo not given) is lower in “activation” value: 5.48% for the first, -4.83% for the second.

Going from CC(C[N+](C)(C)C)OC(N)=O (stereo not given) to CCSC(=O)N(CC(C)C)CC(C)C, the “activation” value falls from 4.59% to 1.53%.

First: CC(=O)OCC(=O)[C@@]1(O)CCC2C3CCC4=CC(=O)CC[C@]4(C)C3[C@@H](O)C[C@@]21C (stereo not given in full)
Second: COc1c(N2C[C@@H]3CCCN[C@@H]3C2)c(F)cc2c(=O)c(C(=O)O)cn(C3CC3)c12
The “activation” value of the first is lower: -2.2% for the first, 1.35% for the second.

First: COC(=O)c1c(Cl)c(Cl)c(C(=O)OC)c(Cl)c1Cl
Second: CCN1CCC[C@H]1CNC(=O)c1c(O)c(Cl)cc(Cl)c1OC
The “activation” value of the first is lower: -1.55% for the first, 1.94% for the second.

Going from O=C1CCCC(=O)C1 to NC(=O)c1ccc([N+](=O)[O-])cc1, the “activation” value falls from -1.39% to -4.93%.

First: CC1(C)C(O)C(C)(C)C1O (stereo not given)
Second: COc1nc(N)nc2c1ncn2[C@@H]1O[C@H](CO)[C@@H](O)[C@@H]1O
The “activation” value of the first is higher: 2.31% for the first, 0.614% for the second.

Going from CC/C=C\CC/C=C/C(OCC)OCC to C=C[Si](OC(=C)C)(OC(=C)C)OC(=C)C, the “activation” value rises from -2.33% to -0.758%.

First: C1CN(CCOCCN2CCOCC2)CCO1
Second: C=CCS(=O)(=O)O
The “activation” value of the first is lower: -2.51% for the first, 2.76% for the second.

Compared with OCCOc1ccc(OCCO)cc1, O=[N+]([O-])c1ccc(F)cc1F is lower in “activation” value: 3.44% [at 95.1 µM] for the first, -4.43% [at 95.1 µM] for the second.

Compared with CCCCCCCCS(=O)(=O)Cl, CCOC(C)(C)C is higher in “activation” value: -3.82% [at 95.1 µM] for the first, -1.74% [at 95.1 µM] for the second.

With CC[N+](C)(C)c1cccc(O)c1 the “activation” value was 3.13% [at 34.7 µM].

In the case of OC(CCN1CCCCC1)(c1ccccc1)C1CC2C=CC1C2 (stereo not given), the outcome is reported as “inactive”.
In the case of CC(C)NCC(O)c1ccc(NS(C)(=O)=O)cc1 (stereo not given), the outcome is reported as “inactive”.
In the case of CO[Si](CCCOCC1CO1)(OC)OC (stereo not given), the outcome is reported as “inactive”.

Test: qHTS assay for small molecules that induce genotoxicity in human embryonic kidney cells expressing luciferase-tagged ATAD5 (AID 651632)
Conditions: HEK293T ATAD5-luciferase induction, 16 h; series mostly up to 83.3 µM; activation: at the top concentration
How it was run: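 Luminescent reporter readout, HEK293T ATAD5-luc line: 16 hr drug exposure (37C, 5% CO2) followed by Amplite, 30 min RT.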

Going from C[N+](C)(C)CCCCCC[N+](C)(C)C to C=CCCCCCCCCC=O, the “activation” value rises from 0.307% to 5.26%.

Compared with NS(=O)(=O)c1cc2c(cc1Cl)NC(C1CC3C=CC1C3)NS2(=O)=O (stereo not given), NS(=O)(=O)c1ccc(C(=O)O)cc1 is higher in “activation” value: -1.06% for the first, 1.48% for the second.

Going from COC(C)(C)CCCC(C)CC=O (stereo not given) to CC(C)CNCC(C)C, the “activation” value falls from 3.02% to 0.916%.

First: CCOC(=O)CCC(C)=O
Second: CCOC(=O)c1ccc(C)cc1
The “activation” value of the first is lower: -0.346% for the first, 0.347% for the second.

Compared with NC(=O)COCCN1CCN(C(c2ccccc2)c2ccc(Cl)cc2)CC1 (stereo not given), O=C(CCCN1CCN(c2ccccn2)CC1)c1ccc(F)cc1 is lower in “activation” value: 1.18% for the first, -3.87% for the second.

Going from O=C(O)CCCc1ccccc1 to O=C(O)COc1nn(Cc2ccccc2)c2ccccc12, the “activation” value falls from 1.87% to -2.29%.

Going from CC(=O)c1ccccc1O to COC(=O)[C@@H](N)Cc1ccc(O)c(O)c1, the “activation” value rises from -0.458% to 2.12%.

Compared with Cc1cccn2c(=O)c(-c3nnn[nH]3)cnc12, CCCN1CCCC[C@H]1C(=O)Nc1c(C)cccc1C is lower in “activation” value: 1.3% for the first, -2.72% for the second.

First: c1ccc([C@H]2CN3CCSC3=N2)cc1
Second: Oc1ccc(C2CNCCc3c2cc(O)c(O)c3Cl)cc1 (stereo not given)
The “activation” value of the first is lower: -3.43% for the first, -2.77% for the second.

Going from CC(C[N+](C)(C)C)OC(N)=O (stereo not given) to CCSC(=O)N(CC(C)C)CC(C)C, the “activation” value rises from -1.45% to -0.306%.

First: CC(=O)OCC(=O)[C@@]1(O)CCC2C3CCC4=CC(=O)CC[C@]4(C)C3[C@@H](O)C[C@@]21C (stereo not given in full)
Second: COc1nc(N)nc2c1ncn2[C@@H]1O[C@H](CO)[C@@H](O)[C@@H]1O
The “activation” value of the first is higher: 3.99% for the first, -7.58% for the second.

Going from COC(=O)c1c(Cl)c(Cl)c(C(=O)OC)c(Cl)c1Cl to CCN1CCC[C@H]1CNC(=O)c1c(O)c(Cl)cc(Cl)c1OC, the “activation” value falls from 3.33% to -2.36%.

Going from O=C1CCCC(=O)C1 to NC(=O)c1ccc([N+](=O)[O-])cc1, the “activation” value falls from 3.46% to -2.31%.

Compared with CC1(C)C(O)C(C)(C)C1O (stereo not given), C=C[Si](OC(=C)C)(OC(=C)C)OC(=C)C is higher in “activation” value: 2.93% for the first, 4.83% for the second.

First: CC/C=C\CC/C=C/C(OCC)OCC
Second: C1CN(CCOCCN2CCOCC2)CCO1
The “activation” value of the first is higher: 3.6% for the first, 2.3% for the second.

For C=CCS(=O)(=O)O, the “activation” value was 1.43%.

Going from OCCOc1ccc(OCCO)cc1 to O=[N+]([O-])c1ccc(F)cc1F, the “activation” value falls from 0.534% [at 95.3 µM] to -3.51% [at 95.3 µM].

Compared with CCCCCCCCS(=O)(=O)Cl, CCOC(C)(C)C is lower in “activation” value: 2.67% [at 95.3 µM] for the first, 0.108% [at 95.3 µM] for the second.

For CC[N+](C)(C)c1cccc(O)c1, the “activation” value was 1.35% [at 39.1 µM].

For COc1c(N2C[C@@H]3CCCN[C@@H]3C2)c(F)cc2c(=O)c(C(=O)O)cn(C3CC3)c12, the Potency was “inactive”.
In the case of OC(CCN1CCCCC1)(c1ccccc1)C1CC2C=CC1C2 (stereo not given), the Potency is reported as “inactive”.
In the case of CC(C)NCC(O)c1ccc(NS(C)(=O)=O)cc1 (stereo not given), the Potency is reported as “inactive”.
With CO[Si](CCCOCC1CO1)(OC)OC (stereo not given) the Potency was “inactive”.
